# Laboratory results published in PubChem BioAssay (NCI).
# Compounds without any hit were thinned out: in the full panel of roughly 83,000, 20% have a hit.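 Single-concentration screen, 48 h exposure, 96-well plates. Endpoint: percent growth. Below 10 = active.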 Values without a mark were called inactive. Calls of active or inactive are those of the source.
# Tested on: SK-MEL-5 melanoma
# Assay: NCI-60 one-dose screen, 48 h (100 = growth as untreated, 0 = no growth, -100 = all killed)
# Details: 10 µM unless noted
row,SMILES,growth
1,Cc1cc(C)cc(S(=O)(=O)n2ccc(-c3ccc4c(c3)CCC(C)(C)O4)n2)c1,82.9%
2,CCc1nn2c(-c3ccc(Cl)cc3C)c(-c3cc(OC)c(OC)c(OC)c3)nc2s1,70.3%
3,O=C(Nc1cccc(-n2cc(-c3ccncc3)c(-c3cc(O)cc(Cl)c3)n2)c1)Nc1ccc(Cl)c(Cl)c1,-53% (active)
4,COc1ccccc1-n1c(-c2ccc(O)cc2C)cn2c3c(=O)[nH]c(=O)n(C)c3nc12,81.5%
5,CCCCCN1C(=O)CCC1=O,102%
6,O=C1NCCc2c1noc2-c1ccccc1,105%
7,CCOC(=O)c1cc2oc(/C=C/c3cc(=O)c4cc(Cl)ccc4o3)cc2[nH]1,68.2%
8,COc1cc(/C=C/C(=O)c2c(C)n([O-])c3ccccc3[n+]2=O)cc(OC)c1OC,21.3%
9,O=C(c1ccccc1)C(CN1CCCCC1)c1ccccc1 (configuration not stated),58.8%
10,c1ccc2c(-c3nc4ccccc4[nH]3)cccc2c1,20.1%
11,COc1cc(/C=C/c2cc(/C=C/c3ccc(O)c(OC)c3)n(C(=O)Cc3ccccc3)n2)ccc1O,-31.8% (active)
12,O=C1NC(=O)/C(=C/c2ccc(Cl)cc2Cl)N1,108%
13,COc1ccc(NS(=O)(=O)N2CCCCC2)cc1,97.1%
14,COc1ccc(-c2cc(-c3cccnc3)nc3sc(C(=O)Nc4ccccc4)c(N)c23)cc1OC,75.1%
15,C/C(=C\CCc1ccoc1)CC/C=C(\C)CCCNc1ccc(F)cc1,99.9%
16,Cc1cc2c(cc1C)[n+](Cc1ccc3ccccc3c1)cn2Cc1ccc2ccccc2c1,-99.2% (active)
17,CCN(CC)CCCCCCCNc1c2ccc(Cl)cc2nc2ccc(OC)cc12,-100% (active)
18,Cc1cc(C(=O)Nc2ccc3cc(CN4CCOCC4)ccc3n2)c(C)n1-c1ccccc1,-38.1% (active)
19,COc1cc(Cl)cc(-c2nn(-c3cccc(NC(=O)c4cc(C(F)(F)F)cc(C(F)(F)F)c4)c3)cc2-c2ccncc2)c1,67.3%
20,O=C(NCCNC(=O)Oc1cccc2ccccc12)Oc1cccc2ccccc12,85.9%
21,COC(=O)[C@H](Cc1cn(C)cn1)NC(=O)[C@H](C)NC(=O)Nc1cc(C(F)(F)F)cc(C(F)(F)F)c1,-95.4% [100 µM] (active)
22,O=C1CNc2cc(Cl)ccc2N1,99.9%

# Tested on: UACC-62 melanoma
# Assay: as above
# Details: 10 µM unless noted
row,SMILES,growth
1,CC(=O)N1N=C(c2ccc(Cl)cc2)CC1c1c(C)nn(-c2ccccc2)c1N(C)Cc1ccccc1 (configuration not stated),51%
2,CC1(C)CC2(C)CC(=O)C1C(C(=O)O)C2C(=O)O (configuration not stated),102%
3,COc1ccc(-c2cnc(SCC(=O)Nc3ccc(-c4nc5ccccc5s4)cc3)n2-c2ccc(OC)cc2)cc1,93.2%
4,COc1ccc2c(c1)[n+](=O)c(C(=O)/C=C/c1cc(OC)c(OC)c(OC)c1)c(C)n2[O-],64.7%
5,Nc1c(C(=O)Nc2cccc(Cl)c2)sc2nc3c(cc12)C(O)CCC3 (configuration not stated),44.6%
6,COc1cccc(-c2nc(-c3ccc(N)cc3)co2)c1,90.3%
7,O=C(Nc1ccccc1S)c1ccccc1,86.6%
8,COc1ccc2c(c1)c(CC(=O)[Se]C)c(C)n2C(=O)c1ccc(Cl)cc1,33.6%
9,Nc1nc(SCc2cccnc2)c2ncn(C3OC(CO)C(O)C3O)c2n1 (configuration not stated),84.8%
10,O=C1c2cc3c(cc2-c2c1c1ccc(Cl)cc1c(=O)n2CCCNCCO)OCO3,-70.7% (active)
11,N#Cc1c(NC(=O)c2ccco2)[n+]([O-])c2cc(Cl)c(Cl)cc2[n+]1[O-],85.2%
12,Cc1[nH]ccc2cc3nc4ccccc4c3cc12,62%
13,C=C1CC[C@@H]2[C@](C)(COC(C)=O)[C@H](OC(C)=O)CC[C@@]2(C)[C@@H]1CC(NCc1ccccc1)C1=CCOC1=O (some centres not stated),38.8%
14,COC(=O)c1cc2oc(/C=N\NC(=O)c3cc4oc(C)c(C)c4[nH]3)cc2[nH]1,115%
15,O=C(CSc1nnc(-c2cc(-c3ccccc3)nc3ccccc23)o1)c1ccc(Br)cc1,94.8%
16,O=c1oc2c(cc1-c1ccc([N+](=O)[O-])cc1)C(O)Oc1ccccc1-2 (configuration not stated),78.7%
17,CC(C)Sc1nc(Cl)c(C#N)c(-c2ccc(F)cc2)n1,102%
18,Cc1cc(C)cc(S(=O)(=O)n2ccc(-c3ccc4c(c3)CCC(C)(C)O4)n2)c1,73.9%
19,CCc1nn2c(-c3ccc(Cl)cc3C)c(-c3cc(OC)c(OC)c(OC)c3)nc2s1,60%
20,O=C(Nc1cccc(-n2cc(-c3ccncc3)c(-c3cc(O)cc(Cl)c3)n2)c1)Nc1ccc(Cl)c(Cl)c1,-61.8% (active)

row,SMILES,growth
1,COc1ccccc1-n1c(-c2ccc(O)cc2C)cn2c3c(=O)[nH]c(=O)n(C)c3nc12,76.6%
2,CCCCCN1C(=O)CCC1=O,99.3%
3,O=C1NCCc2c1noc2-c1ccccc1,104%
4,CCOC(=O)c1cc2oc(/C=C/c3cc(=O)c4cc(Cl)ccc4o3)cc2[nH]1,75.8%
5,COc1cc(/C=C/C(=O)c2c(C)n([O-])c3ccccc3[n+]2=O)cc(OC)c1OC,54.7%
6,O=C(c1ccccc1)C(CN1CCCCC1)c1ccccc1 (configuration not stated),25.8%
7,c1ccc2c(-c3nc4ccccc4[nH]3)cccc2c1,32.2%
8,COc1cc(/C=C/c2cc(/C=C/c3ccc(O)c(OC)c3)n(C(=O)Cc3ccccc3)n2)ccc1O,1.59% (active)
9,O=C1NC(=O)/C(=C/c2ccc(Cl)cc2Cl)N1,102%
10,Nc1nc2c(c(=O)[nH]1)C1(C(=O)Nc3ccccc31)c1c(nc(N)[nH]c1=O)N2,103%
11,COc1ccc(NS(=O)(=O)N2CCCCC2)cc1,82.5%
12,COc1ccc(-c2cc(-c3cccnc3)nc3sc(C(=O)Nc4ccccc4)c(N)c23)cc1OC,69.3%
13,C/C(=C\CCc1ccoc1)CC/C=C(\C)CCCNc1ccc(F)cc1,83.8%
14,Cc1cc2c(cc1C)[n+](Cc1ccc3ccccc3c1)cn2Cc1ccc2ccccc2c1,-80.5% (active)
15,CCN(CC)CCCCCCCNc1c2ccc(Cl)cc2nc2ccc(OC)cc12,-55% (active)
16,Cc1cc(C(=O)Nc2ccc3cc(CN4CCOCC4)ccc3n2)c(C)n1-c1ccccc1,7.01% (active)
17,COc1cc(Cl)cc(-c2nn(-c3cccc(NC(=O)c4cc(C(F)(F)F)cc(C(F)(F)F)c4)c3)cc2-c2ccncc2)c1,81.4%
18,O=C(NCCNC(=O)Oc1cccc2ccccc12)Oc1cccc2ccccc12,91.1%
19,COC(=O)[C@H](Cc1cn(C)cn1)NC(=O)[C@H](C)NC(=O)Nc1cc(C(F)(F)F)cc(C(F)(F)F)c1,-93% [100 µM] (active)
20,O=C1CNc2cc(Cl)ccc2N1,101%
